The text below walks through data of PMC12820563, “FoxP3 forms a head-to-head dimer in vivo and stabilizes its multimerization on adjacent microsatellites”.

Whole data set: some 16,000 sequences, median “rpm ratio (pull-down/input)” near 0.94, cut for the highest 2% near 1.7. For the sample, the highest values were picked, then their nearest neighbours and some sequences at random.

The target of this test is T1, MBP-FoxP1dN (Mus musculus, UniProt P58462 326-579).
T1 sequence: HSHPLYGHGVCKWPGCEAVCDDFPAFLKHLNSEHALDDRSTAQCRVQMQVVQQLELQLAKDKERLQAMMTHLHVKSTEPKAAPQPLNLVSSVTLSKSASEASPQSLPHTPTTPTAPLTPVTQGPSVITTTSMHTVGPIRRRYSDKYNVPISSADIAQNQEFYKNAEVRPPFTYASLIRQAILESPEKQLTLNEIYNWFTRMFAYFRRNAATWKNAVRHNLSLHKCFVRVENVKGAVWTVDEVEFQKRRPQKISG
Description: PD-seq (MBP pull-down with sequencing); 20 mM Tris-HCl pH 7.5, 100 mM NaCl, 1.5 mM MgCl2, 0.4 uM protein, 0.1 uM dsDNA library, 30 min, room temperature, amylose pull-down; high values mean tight binding. As to conditions: protein: recombinant; tags: His6-MBP; chain copies: 2; dsDNA, one strand shown. The essentials: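 A fragment of mouse FoxP3 or FoxP1 without its N-terminus, carrying a His6-MBP tag and produced in E. coli, was combined at 0.4 µM with a 0.1 µM degenerate double-stranded DNA library filled in with Klenow. The mixture sat for 30 min at room temperature in Tris pH 7.5 buffer containing NaCl and MgCl2. Protein–DNA complexes were captured on amylose resin, washed three times, and the DNA was freed with proteinase K, barcoded by PCR and sequenced on Illumina. Binding is expressed as reads-per-million enrichment of pull-down over input, with replicates pooled.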
Consider “GATGATTGTTCTCCCAGCTGATGAATTTTAATCCTCGAGTAAACAAATTTTCCTAATCTTTCTGTTCAAGCGCCATCTAC”, for which the binding signal was 0.832 RPM ratio (pull-down/input). Take “GATGATTGTTCTCCCAGCTGATGAATTAAGGACATCGAGTAAACAAATTTTCCTAATCTTTCTGTTCAAGCGCCATCTAC”: the binding signal was 1.06 RPM ratio (pull-down/input). Under “GATGATTGTTCTCCCAGCTGATGAATTGAGTGGCTCGAGTAAACAAATTTTCCTAATCTTTCTGTTCAAGCGCCATCTAC” stands 0.823 RPM ratio (pull-down/input); under “GATGATTGTTCTCCCAGCTGATGAATTAAAAAAATCGAGTAAACAAATTTTCCTAATCTTTCTGTTCAAGCGCCATCTAC”, 1.04 RPM ratio (pull-down/input). Next, “GATGATTGTTCTCCCAGCTGATGAATTATATCAATCGAGTAAACAAATTTTCCTAATCTTTCTGTTCAAGCGCCATCTAC”: 1.16 RPM ratio (pull-down/input); “GATGATTGTTCTCCCAGCTGATGAATTCAGAAACTCGAGTAAACAAATTTTCCTAATCTTTCTGTTCAAGCGCCATCTAC”: 0.844 RPM ratio (pull-down/input); “GATGATTGTTCTCCCAGCTGATGAATTCCGACACTCGAGTAAACAAATTTTCCTAATCTTTCTGTTCAAGCGCCATCTAC”: 0.88 RPM ratio (pull-down/input).

For the sequence “GATGATTGTTCTCCCAGCTGATGAATTGTTAGTATCGAGTAAACAAATTTTCCTAATCTTTCTGTTCAAGCGCCATCTAC”, the binding signal is 1.76 RPM ratio (pull-down/input). For “GATGATTGTTCTCCCAGCTGATGAATTGTTTATATCGAGTAAACAAATTTTCCTAATCTTTCTGTTCAAGCGCCATCTAC”, the binding signal was 2.47 RPM ratio (pull-down/input). “GATGATTGTTCTCCCAGCTGATGAATTTTTCTATTCGAGTAAACAAATTTTCCTAATCTTTCTGTTCAAGCGCCATCTAC”: the binding signal was 0.984 RPM ratio (pull-down/input). Next, “GATGATTGTTCTCCCAGCTGATGAATTTCGCAAGTCGAGTAAACAAATTTTCCTAATCTTTCTGTTCAAGCGCCATCTAC”: 0.831 RPM ratio (pull-down/input); “GATGATTGTTCTCCCAGCTGATGAATTCAATTGATCGAGTAAACAAATTTTCCTAATCTTTCTGTTCAAGCGCCATCTAC”: 1.02 RPM ratio (pull-down/input).

Turning to “GATGATTGTTCTCCCAGCTGATGAATTGGTACCTTCGAGTAAACAAATTTTCCTAATCTTTCTGTTCAAGCGCCATCTAC”, the binding signal is 0.97 RPM ratio (pull-down/input).

Take “GATGATTGTTCTCCCAGCTGATGAATTTCTGTTATCGAGTAAACAAATTTTCCTAATCTTTCTGTTCAAGCGCCATCTAC”: the binding signal was 1.69 RPM ratio (pull-down/input). Under “GATGATTGTTCTCCCAGCTGATGAATTTGATTGCTCGAGTAAACAAATTTTCCTAATCTTTCTGTTCAAGCGCCATCTAC” stands 1.16 RPM ratio (pull-down/input). Next, “GATGATTGTTCTCCCAGCTGATGAATTATTTTAGTCGAGTAAACAAATTTTCCTAATCTTTCTGTTCAAGCGCCATCTAC”: 1.21 RPM ratio (pull-down/input); “GATGATTGTTCTCCCAGCTGATGAATTGACGTAATCGAGTAAACAAATTTTCCTAATCTTTCTGTTCAAGCGCCATCTAC”: 1.75 RPM ratio (pull-down/input); “GATGATTGTTCTCCCAGCTGATGAATTTGGTATTTCGAGTAAACAAATTTTCCTAATCTTTCTGTTCAAGCGCCATCTAC”: 1.07 RPM ratio (pull-down/input).

For “GATGATTGTTCTCCCAGCTGATGAATTGTGTTAATCGAGTAAACAAATTTTCCTAATCTTTCTGTTCAAGCGCCATCTAC”, the binding signal is 1.27 RPM ratio (pull-down/input). “GATGATTGTTCTCCCAGCTGATGAATTTATTTCCTCGAGTAAACAAATTTTCCTAATCTTTCTGTTCAAGCGCCATCTAC”: the binding signal is 1.3 RPM ratio (pull-down/input). Turning to “GATGATTGTTCTCCCAGCTGATGAATTGTTTGTTTCGAGTAAACAAATTTTCCTAATCTTTCTGTTCAAGCGCCATCTAC”, the binding signal was 2.72 RPM ratio (pull-down/input).

As to “GATGATTGTTCTCCCAGCTGATGAATTATTGTATTCGAGTAAACAAATTTTCCTAATCTTTCTGTTCAAGCGCCATCTAC”, the binding signal was 1.99 RPM ratio (pull-down/input). Next, “GATGATTGTTCTCCCAGCTGATGAATTGCTATTGTCGAGTAAACAAATTTTCCTAATCTTTCTGTTCAAGCGCCATCTAC”: 2.28 RPM ratio (pull-down/input); “GATGATTGTTCTCCCAGCTGATGAATTAGACGGGTCGAGTAAACAAATTTTCCTAATCTTTCTGTTCAAGCGCCATCTAC”: 0.832 RPM ratio (pull-down/input); “GATGATTGTTCTCCCAGCTGATGAATTTGTTCTGTCGAGTAAACAAATTTTCCTAATCTTTCTGTTCAAGCGCCATCTAC”: 1.07 RPM ratio (pull-down/input). Regarding “GATGATTGTTCTCCCAGCTGATGAATTGTCGTTGTCGAGTAAACAAATTTTCCTAATCTTTCTGTTCAAGCGCCATCTAC”, the binding signal is 1.38 RPM ratio (pull-down/input). Under “GATGATTGTTCTCCCAGCTGATGAATTTTTTACATCGAGTAAACAAATTTTCCTAATCTTTCTGTTCAAGCGCCATCTAC” stands 0.953 RPM ratio (pull-down/input); under “GATGATTGTTCTCCCAGCTGATGAATTAAATCAATCGAGTAAACAAATTTTCCTAATCTTTCTGTTCAAGCGCCATCTAC”, 1.01 RPM ratio (pull-down/input); under “GATGATTGTTCTCCCAGCTGATGAATTTCTATACTCGAGTAAACAAATTTTCCTAATCTTTCTGTTCAAGCGCCATCTAC”, 0.903 RPM ratio (pull-down/input). For “GATGATTGTTCTCCCAGCTGATGAATTTCTGTGCTCGAGTAAACAAATTTTCCTAATCTTTCTGTTCAAGCGCCATCTAC”, the binding signal was 0.877 RPM ratio (pull-down/input). Next, “GATGATTGTTCTCCCAGCTGATGAATTTACCAAATCGAGTAAACAAATTTTCCTAATCTTTCTGTTCAAGCGCCATCTAC”: 1.65 RPM ratio (pull-down/input). Next, “GATGATTGTTCTCCCAGCTGATGAATTGCTGCTGTCGAGTAAACAAATTTTCCTAATCTTTCTGTTCAAGCGCCATCTAC”: 1.29 RPM ratio (pull-down/input). As for “GATGATTGTTCTCCCAGCTGATGAATTTGTACGCTCGAGTAAACAAATTTTCCTAATCTTTCTGTTCAAGCGCCATCTAC”, the binding signal is 1.13 RPM ratio (pull-down/input). For the sequence “GATGATTGTTCTCCCAGCTGATGAATTGGTTGTGTCGAGTAAACAAATTTTCCTAATCTTTCTGTTCAAGCGCCATCTAC”, the binding signal is 1.2 RPM ratio (pull-down/input). Take “GATGATTGTTCTCCCAGCTGATGAATTTTTTTGATCGAGTAAACAAATTTTCCTAATCTTTCTGTTCAAGCGCCATCTAC”: the binding signal is 0.955 RPM ratio (pull-down/input). In the case of “GATGATTGTTCTCCCAGCTGATGAATTAGTGAGATCGAGTAAACAAATTTTCCTAATCTTTCTGTTCAAGCGCCATCTAC”, the binding signal was 0.857 RPM ratio (pull-down/input). Regarding “GATGATTGTTCTCCCAGCTGATGAATTCTTGTATTCGAGTAAACAAATTTTCCTAATCTTTCTGTTCAAGCGCCATCTAC”, the binding signal is 1.72 RPM ratio (pull-down/input). Next, “GATGATTGTTCTCCCAGCTGATGAATTATTGCTGTCGAGTAAACAAATTTTCCTAATCTTTCTGTTCAAGCGCCATCTAC”: 1.67 RPM ratio (pull-down/input); “GATGATTGTTCTCCCAGCTGATGAATTAGCTCGGTCGAGTAAACAAATTTTCCTAATCTTTCTGTTCAAGCGCCATCTAC”: 0.829 RPM ratio (pull-down/input). Under “GATGATTGTTCTCCCAGCTGATGAATTTGCTATTTCGAGTAAACAAATTTTCCTAATCTTTCTGTTCAAGCGCCATCTAC” stands 1.17 RPM ratio (pull-down/input). In the case of “GATGATTGTTCTCCCAGCTGATGAATTCCAAGGATCGAGTAAACAAATTTTCCTAATCTTTCTGTTCAAGCGCCATCTAC”, the binding signal was 0.795 RPM ratio (pull-down/input).
